PubChem BioAssay AID485275 (NMMLSC, 2010)
About 1,400 (0.42%) of roughly 330,000 compounds were called active.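 Rule for the calls: active = plate passing quality check with inhibition over a set limit, or well fluorescence over plate mean plus 4 SD; inactive = the rest.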 The sample as a whole holds a higher share of actives than the screen did.

Assay: inhibitors of Candida efflux pumps in yeast, primary screen, S. cerevisiae, Nile Red, multiplex (AID 485275);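 note: Nile Red retained in pooled yeast measured as flow cytometry median fluorescence; 0% = buffer negative control and 100% = Enniatin B positive control; higher means more Nile Red kept so more efflux inhibition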
Conditions: S. cerevisiae Candida pump triplex, at 10 µM, active compounds read high

SMILES | inhibition
O=C(NN1C(=O)C2CCCCC2C1=O)c1ccco1 (stereo not drawn) | -0.1% (inactive)
Cc1ccc(C)c(NC(=O)c2ccc(OC(=O)c3ccco3)cc2)c1 | 0.04% (inactive)
Cc1cc(-c2ccc(S(=O)(=O)N3CCc4ccccc4C3)s2)on1 | -0.2% (inactive)
Cc1ccc(C)c(-n2nnnc2SCC(=O)c2c(N)n(C)c(=O)n(C)c2=O)c1 | -0.07% (inactive)
CSCCC(NC(=O)COc1ccccc1)C(=O)OCCOc1ccc(F)cc1 (stereo not drawn) | 0.07% (inactive)
CCCCN1C(=O)/C(=C2/Sc3ccc(Cl)cc3N2CC)SC1=S | -0.02% (inactive)
O=C(Cc1ccc(Br)cc1)N1CCN(c2ccccn2)CC1 | 11.1% (active)
COc1ccc(-n2nnc3c(=O)n(CC(=O)N4CCC(Cc5ccccc5)CC4)cnc32)cc1 | 0.1% (inactive)
CCC1(CC)NC(=O)N(CC(=O)OCC(=O)NC(=O)c2ccccc2)C1=O | 0.07% (inactive)
CCOC(=O)c1[nH]ncc1CN1CCCC(C(=O)c2ccc(OC)cc2C)C1 (stereo not drawn) | 0.25% (inactive)
CCn1c(=O)c(C(=O)NCc2ccc3c(c2)OCO3)c(O)c2ccccc21 | -0.11% (inactive)
Cc1ccc(-c2csc(NC3OC(=O)c4ccccc43)n2)cc1 (stereo not drawn) | 0.03% (inactive)
CC(=O)Nc1ccc(S(=O)(=O)N2CCC(C(=O)NC3CC3)CC2)cc1 | -0.06% (inactive)
Cc1c(CCOC(=O)c2cc([N+](=O)[O-])ccc2Cl)sc[n+]1CCCCS(=O)(=O)[O-] | 0.04% (inactive)
CC12CCC(C(=O)N(NC(=O)c3ccccc3O)C1=O)C2(C)C (stereo not drawn) | -0.08% (inactive)
CCN(CC(=O)Nc1cccc(S(N)(=O)=O)c1)Cc1nc2ccccc2c(=O)[nH]1 | -0.01% (inactive)
CCCc1ccc(OCC(O)CN2CCN(C(=O)OCC)CC2)cc1 (stereo not drawn) | 0.15% (inactive)
Cc1ccc(C(=O)COC(=O)CCN2C(=O)C3C4CCC(C4)C3C2=O)cc1C (stereo not drawn) | -0.13% (inactive)
O=C(CSC1CC(=O)N(CCc2ccccc2)C1=O)Nc1ccc(Cl)cc1 (stereo not drawn) | 0.17% (inactive)
CC1CCc2c(sc3c2C2=NS(=O)(=O)CCN2C=N3)C1 (stereo not drawn) | 0.15% (inactive)

SMILES | inhibition
Cc1ccc2[nH]c(=O)c(CN3CCCCC3)c(-c3ccccc3)c2c1 | 0.13% (inactive)
O=C(CSc1nnc(-c2cccnc2)n1Cc1ccco1)c1ccc(Cl)c(Cl)c1 | 0.84% (active)
Cc1ccc(C(=O)O)cc1N1C(=O)CCCC1=O | -0.14% (inactive)
CC12CCC(C(=O)N(c3cccc(Cl)c3)C1=O)C2(C)C (stereo not drawn) | 10.2% (active)
O=C1CC2(CCN(C(=O)COc3ccc(F)cc3)CC2)Oc2ccccc21 | -0.44% (inactive)
Cc1csc(NC(=O)c2ccc(-c3ccc(Cl)cc3Cl)o2)n1 | 16.6% (active)
O=C1c2ccccc2[C@@H]2C[C@@H](O)[C@H](Nc3ccccc3Cl)CCN12 | 0.16% (inactive)
CN=C(c1ccccc1)c1c(C)cccc1C | 23.6% (active)
CSCCC(NC(=O)COc1ccccc1)C(=O)OCCOc1ccc(Br)cc1 (stereo not drawn) | 0.49% (active)
O=C(CSc1nnc(-c2cnccn2)n1Cc1ccco1)c1ccc(Cl)c(Cl)c1 | -0.1% (inactive)
CN(C)c1ccc(/C=N/NC(=O)c2ccc(Cn3cc(Br)cn3)o2)cc1 | -0.5% (inactive)
Cc1ccc(Cn2c(C)nc3c(c2=O)c2nc4ccccc4nc2n3Cc2ccco2)cc1 | 0.94% (active)
CCCn1c(O)c(CN2CCCC(C)C2)c(C)c(C#N)c1=O (stereo not drawn) | -0.15% (inactive)
CCn1ncc(C2=NOC(C(=O)Nc3ccccc3C(=O)OC)C2)c1C (stereo not drawn) | -0.18% (inactive)
C=CCC[C@H](Cc1ccc(F)cc1)C(=O)OC[C@H](C)NC(=O)[C@H](CC=C)CC(=O)N(CCO)Cc1ccccc1 | -0.16% (inactive)
COc1cc(NC(=O)c2ccc3c(c2)OCO3)ccc1NC(=O)c1cccs1 | -0.1% (inactive)
Cc1cc(C(=O)NNC(=O)c2cccc(S(=O)(=O)N3CCOCC3)c2)c2ccccc2n1 | 0% (inactive)
O=C(O)c1ccccc1-c1ccccc1C(=O)Nc1ccccc1Br | -0.16% (inactive)
CN1CCN(S(=O)(=O)c2ccc(NC(=O)C3CCCO3)cc2)CC1 (stereo not drawn) | -0.16% (inactive)
Cc1cccc(NC(=O)C2CCCN2S(=O)(=O)c2ccc(F)cc2)c1C (stereo not drawn) | -0.01% (inactive)

SMILES | inhibition
Cc1ccc(C(=O)NC(=S)Nc2ccc(N3CCOCC3)cc2)cc1 | 0% (inactive)
CC(=C/c1ccccc1)/C=N/NC(=O)c1cc(C)oc1C | 0.06% (inactive)
O=C(COC(=O)c1ccc(N2CCCC2=O)cc1)c1ccc(OC(F)F)cc1 | 0.24% (inactive)
CSc1cccc(NC(=O)C2CCCN2S(=O)(=O)c2ccc3c(c2)CCC(=O)N3)c1 (stereo not drawn) | 0.16% (inactive)
Cc1ccccc1OCC(=O)Nc1nc(C)c(C(=O)N(C)C)s1 | -0.09% (inactive)
COc1ccc(C2(C)NC(=O)N(CC(=O)c3ccc4c(c3)OCO4)C2=O)cc1 (stereo not drawn) | 0.11% (inactive)
Cc1ccccc1Nc1nc(-c2cccnc2)cs1 | 0.3% (inactive)
COc1ccc(NC(=O)Cn2ncn3c(cc4ccccc43)c2=O)c(OC)c1OC | 0.03% (inactive)
COc1ccc2cc(C3=CC(=O)C[C@H](c4ccc5c(c4)OCO5)C3)ccc2c1 | -0.01% (inactive)
CCn1c(SCc2ccccc2)nc2cc(OC)c(OC)cc2c1=O | -0.05% (inactive)
CCN(C(=O)CSc1nnc(-c2ccc(OC(F)F)cc2)n1N)C1CCS(=O)(=O)C1 (stereo not drawn) | 0.02% (inactive)
COc1cc(C(=O)NCc2ccc(-n3cccc3)cc2)cc(OC)c1OC | 0.13% (inactive)
CCN(CC)CC(=O)Nc1nn(-c2ccccc2)nc1C(N)=O | 0.02% (inactive)
CCOC(=O)c1c(NC(=S)Nc2ccccc2)sc2c1CCN(C)C2 | -0.02% (inactive)
CCOC(=O)c1c(NC(=S)NC(=O)c2ccco2)sc2c1CCCC2 | 1.02% (active)
CCc1ccc(OCC(=O)OCC(=O)c2c(N)n(C)c(=O)n(C)c2=O)cc1 | -0.05% (inactive)
O=C(CN1C2CCC1CC(NC(=O)C1CC1)C2)NCc1ccccc1 (stereo not drawn) | -0.03% (inactive)
CC(/C=N/NC(=O)c1cc(-c2ccc3ccccc3c2)n[nH]1)=C\c1ccco1 | 0.5% (active)
